Screening data from PubChem.
HepG2 viability: counter-screen for TGF-b inhibitors: cytotoxicity in HepG2 cells; HepG2 CAGA-GFP viability, ATP luminescence, 18 h; Potency, µM (top dose mostly 46.1 µM), most hits filed as cytotoxic; actives 0.76% (n = 410,000); AID 588856
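HepG2 CAGA-GFP cells (1000/well, DMEM with 1% FBS) received compound, then TGF-beta at 500 pg/mL final, and were incubated 18 hours at 37 degrees C. Viability was read by CellTiter-Glo luminescence. Media-only wells were set as complete cell-killing and DMSO as no toxicity.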
LDHA block: LDHA (human) enzyme inhibition | purified LDHA, NADH/diaphorase-resazurin fluorescence; stronger effect = lower value | activity change, % (values are at about 110 or 230 µM) | actives 0.15% (n = 480,000); in the data active means activity change below about -30%; inconclusive means mostly about -25% to -30%
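LDH5 2 nM; NADH 0.06 mM, pyruvate 0.2 mM; 200 mM Tris pH 7.4, EDTA, Tween-20; 5 min RT. Detection: diaphorase 0.133 mg/mL + resazurin 37 µM, fluorescence ex540/em590 at 0 and 20 min; normalized to enzyme-free and DMSO wells.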
IDH1 R132H inh: blocks human mutant IDH1 R132H enzyme | O75874 | IDH1-R132H enzyme, NADPH consumption, diaphorase/resazurin fluorescence | Potency, µM (highest dose often 76.6 µM), actives largely listed as inhibitors | actives 0.093% (n = 390,000) | AID 602179; further: nearly all actives have a fitted effect of over 65% in size
Target sequence (O75874 whole entry R132H, stated change not applied): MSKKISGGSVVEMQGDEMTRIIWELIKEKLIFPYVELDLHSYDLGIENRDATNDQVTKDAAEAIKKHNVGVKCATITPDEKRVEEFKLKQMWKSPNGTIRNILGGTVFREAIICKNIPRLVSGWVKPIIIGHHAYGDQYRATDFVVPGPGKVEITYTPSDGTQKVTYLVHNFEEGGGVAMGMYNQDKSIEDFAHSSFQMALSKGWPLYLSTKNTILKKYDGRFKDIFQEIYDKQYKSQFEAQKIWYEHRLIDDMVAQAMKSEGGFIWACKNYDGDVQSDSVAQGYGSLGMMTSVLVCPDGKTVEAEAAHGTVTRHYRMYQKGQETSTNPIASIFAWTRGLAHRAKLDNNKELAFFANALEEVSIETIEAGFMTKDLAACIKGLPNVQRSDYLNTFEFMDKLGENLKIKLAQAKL
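IDH1-R132H (0.5 ug/mL) preincubated 30 min with compound, then NADPH (0.016 mM) and alpha-KG (2 mM) added; 80 min at RT, pH 7.5. Remaining NADPH coupled via diaphorase/resazurin to fluorescence (540/590 nm); concentration-response curves normalized to no-enzyme control.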
ATXN2 expr inh: reduces ATXN2 reporter expression in HEK-293 cells | AID 1745845 | HEK-293 ATXN2-luciferase reporter, luminescence, 24 h | Potency, µM (series often up to 57 µM), hits mostly inhibitors | actives 0.72% (n = 360,000); further: nearly all actives have a fitted effect of over 55% in size
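qHTS (up to 57 uM final) was run with 24 h compound exposure of reporter cells at 37 °C. Each well was multiplexed: SteadyGlo luminescence measured ATXN2-luciferase expression after a fluorogenic Gly-Phe-AFC viability readout (25 uM final).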
TGFb SMAD3 inh: blocks TGF-b signaling | HepG2 CAGA-GFP TGF-b/SMAD3 reporter, GFP fluorescence, 18 h; TGF-beta stimulated, 500 pg/mL final | Potency, µM (top dose mostly 46.1 µM), usual class: inhibitors | actives 1.2% (n = 410,000); further: nearly all actives have a fitted effect of over 65% in size
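Per well, imaged GFP fluorescence of HEPG2 CAGA-GFP cells gives the signal; cells get compound, then TGF-beta (500 pg/mL final), 18 h at 37 degrees C; %Activity versus -TGF-beta and +DMSO controls.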
S2 tox: viability counter-screen for ATXN expression inhibitors. S2 cells (HEK-293 line with an ATXN2-luciferase reporter) viability, CellTiter-Fluor protease fluorescence, 24 h. Potency, µM (titrated, usually from 56.7 µM), usual class: cytotoxic. actives 0.49% (n = 400,000). AID 651635; further: nearly all actives have a fitted effect of over 40% in size
Each line names hits and unclear results; the compound was inactive in the other large screens. Compounds with a hit are over-represented: about 2.2% of the library has one in this group of screens. Unless noted, the call rests on the fitted dose curve; in most records, active means well fitted curve in the direction sought with a large enough effect; inconclusive means small, poorly fitted or top-dose-only effect, or another doubt; inactive means no such curve, though single readings can be large; an effect the other way counts as inactive or inconclusive.

CC(C)(C)C(=O)Nc1nnc(COc2ccc(Cl)cc2)s1	none
O=C(Nc1ccc(Cl)cc1)Nc1cccnc1	LDHA block -34
CCN(CC(=O)Nc1cc(Cl)ccc1OC)CC(=O)NC1CCS(=O)(=O)C1 (centres undefined)	LDHA block -36.2 (no result: ATXN2 expr inh)
Cc1c(Cc2ccccc2)c(=O)oc2cc(OCC(=O)N[C@@H](Cc3ccccc3)C(=O)O)ccc12	none
Cc1cccc(-n2c(-c3csc4ccccc34)n[nH]c2=S)c1	none
CCOc1ccc(CCN2C(=O)C(=O)N([C@@H](CC(C)C)CN3CCC[C@H]3CN3C(=O)C(=O)NC[C@@H]3CC(C)C)C[C@@H]2Cc2ccccc2)cc1	ATXN2 expr inh inconclusive, S2 tox inconclusive (no result: HepG2 viability, IDH1 R132H inh, TGFb SMAD3 inh)
CC1=Nc2cc(C(=O)NCCc3ccccc3)ccc2Sc2c(C)ccc(C)c21	TGFb SMAD3 inh 6.31µM, S2 tox inconclusive
CCCCCN1C(C(=O)c2ccccc2)=C(OC(=O)CC)c2ccccc2S1(=O)=O	HepG2 viability 11µM, TGFb SMAD3 inh inconclusive, S2 tox inconclusive
Cc1ccc(N2C(=O)c3[nH]nc(-c4ccc(Cl)cc4)c3C2c2ccc(F)cc2)cc1 (centres undefined)	HepG2 viability 11.2µM, ATXN2 expr inh inconclusive, TGFb SMAD3 inh inconclusive (no result: S2 tox)
O=C1CC2(CCN(C(=O)c3cccc(F)c3)CC2)Oc2ccccc21	none
CC(=O)Nc1ccc(S(=O)(=O)N2CCN(S(=O)(=O)c3ccc(F)c(F)c3F)CC2)cc1	none (no result: ATXN2 expr inh)
COc1ccc(CNC(=O)C[C@H]2C[C@H](C(=O)N3CCCCC3)[C@@]3(C)c4[nH]c5cc(-c6ccco6)ccc5c4CCN3C2=O)cc1OC	ATXN2 expr inh inconclusive, TGFb SMAD3 inh inconclusive, S2 tox inconclusive
COc1cccc(/C=N/NC(=S)Nc2cccc(C(=O)O)c2)c1O	LDHA block -47.2, ATXN2 expr inh inconclusive (no result: S2 tox)
Cc1ccc(S(=O)(=O)NCC(=O)N/N=C/c2ccccc2O)cc1	ATXN2 expr inh 14µM
CCN(C(=O)CSc1n[nH]c(-c2ccccc2)n1)c1c(N)n(Cc2ccccc2)c(=O)[nH]c1=O	none
C#CCN(C[C@H]1[C@H](OC(=O)Nc2cccs2)[C@H](OC(=O)Nc2cccs2)C[C@H]2C(=O)N(c3ccccc3)C(=O)[C@@H]12)S(=O)(=O)c1ccc(C)cc1	none
OC1(c2cccc(C(F)(F)F)c2)CCN(c2ncnc3c2[nH]c2ccc(F)cc23)CC1	HepG2 viability 20µM, TGFb SMAD3 inh inconclusive
C/C(=N\NC(=O)c1cc(C)nc2ccccc12)c1ccccn1	ATXN2 expr inh inconclusive, TGFb SMAD3 inh 4µM, S2 tox inconclusive
O=S(=O)(Nc1nc2ccccc2nc1Cl)c1ccc(Cl)cc1	TGFb SMAD3 inh 13µM (no result: S2 tox)
